D2 PAM-1: Beta-Arrestin HTS for Positive Allosteric Modulators of the Human D2 Dopamine Receptor: Potentiators; potentiation, % (test concentration not listed); D(2) dopamine receptor (Homo sapiens), P14416; 360,000 compounds, 0.23% hits; DiscoveRx D2 beta-arrestin cells, luminescence, 90 min; 100% = 57 uM dopamine signal; in the data active = potentiation above about 50%; inconclusive = mostly about 30% to 49%
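PathHunter beta-arrestin assay in DiscoveRx D2 cells. Compounds were added with an EC20 of dopamine (50 nM final) for 90 min at 37 deg C. Luminescence was read 1 h after detection reagent, with 57 uM dopamine as the EC100 control.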
D2 PAM-2: HTS Assay for Positive Allosteric Modulators of the Human D2 Dopamine Receptor: Primary Screen for Potentiators; AID 485347, 2010; HEK293 T-REx D2, calcium flux, EC20 dopamine potentiation; potentiation, % at 10 µM; 340,000 compounds, 0.34% hits;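 active = potentiation over 3 SD above the plate norm, cut at about 30% in these data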; also: 0% is about no effect
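Potentiation of an EC20 dopamine calcium response measured kinetically over 180 s, after a preceding 180 s compound-only read flagging agonists. Cells: inducible Hek293 Trex D2 line, 4000/well, cultured overnight at 30 C before dye loading.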
D2 ag-1: HTS Assay for Allosteric Agonists of the Human D2 Dopamine Receptor: Primary Screen for Agonists; 340,000 compounds, 0.53% hits; D(2) dopamine receptor (Homo sapiens), P14416; activation, % at 2 µM; AID 485358, 2010; HEK293 T-REx D2 cells, calcium flux agonist mode;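 active = activation over 3 SD above normal in the single-dose calcium agonist read, cut at about 30% in these data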; also: 0% is about no effect
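HEK293 Trex D2 cells, tetracycline-induced, o/n 30 C 5% CO2; no-wash Ca dye, RT 30–90 min; 10-cycle baseline, 23 nl cpd added, kinetic Ca read 180 s; agonist hits = positive Ca response.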
D2 antag: HTS Assay for Allosteric Antagonists of the Human D2 Dopamine Receptor: Primary Screen for Antagonists; HEK293 TREx D2 cells, calcium flux, dopamine EC80; AID 485344, 2010; D(2) dopamine receptor (Homo sapiens), P14416; inhibition, % at 10 µM; 340,000 compounds, 2% hits; in the data active = inhibition above about 30%; inactive = below that, where a call was filed; also: 0% is about no effect
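Tetracycline-induced HEK293 T-REx cells expressing D2 force-coupled to calcium signalling were dye-loaded, exposed to compound for 180 s, then challenged with an EC80 of dopamine; calcium flux was followed kinetically for a further 180 s.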
D2 ag-2: Beta-Arrestin HTS for Positive Allosteric Modulators of the Human D2 Dopamine Receptor: Agonists; 360,000 compounds, 0.084% hits; DiscoveRx PathHunter D2 beta-arrestin, luminescence, 90 min; 100% = 57 uM dopamine signal; activation, % (concentration not given with the values); AID 624465, 2012; in the data active = activation above about 40%; inconclusive = between about 15% and that limit
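DiscoveRx PathHunter D2 beta-arrestin cells (2,100/well) attached overnight, then compound-stimulated 90 min at 37 C in HBSS/10 mM HEPES/0.1% Tween-20 buffer; beta-galactosidase complementation read by luminescence after 1 h at ambient temperature. Dopamine 57 uM final (EC100) as control.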
D3 arrestin ag: qHTS of D3 Dopamine Receptor Agonist: D3 Dopamine Receptor B-arrestin Agonist Confirmatory Assay; shares compounds with D2 ag-1; DiscoveRx D3 beta-arrestin cells, luminescence, 90 min; Potency, µM (titrated, usually from 76.9 µM), inactives show at the highest dose activation, usual class: activators; 2,300 compounds, 4% hits; AID 720506, 2013;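 also: potency is read from the fitted curve at half-maximal effect; 100% = dopamine control response; nearly all actives have a fitted effect of over 70% in size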
Target sequence (P35462 whole entry, looked up): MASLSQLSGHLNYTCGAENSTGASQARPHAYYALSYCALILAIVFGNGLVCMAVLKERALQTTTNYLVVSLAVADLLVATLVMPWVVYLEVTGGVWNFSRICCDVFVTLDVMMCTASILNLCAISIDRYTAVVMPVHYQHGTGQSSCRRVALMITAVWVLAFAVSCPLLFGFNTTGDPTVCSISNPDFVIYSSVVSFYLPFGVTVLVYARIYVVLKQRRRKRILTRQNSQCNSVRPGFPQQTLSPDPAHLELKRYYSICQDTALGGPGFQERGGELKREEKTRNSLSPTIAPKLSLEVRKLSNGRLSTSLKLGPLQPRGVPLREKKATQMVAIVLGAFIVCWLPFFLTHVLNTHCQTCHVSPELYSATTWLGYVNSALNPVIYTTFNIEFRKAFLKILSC
D2 ag-3: qHTS of D3 Dopamine Receptor Agonist: D2 Dopamine Receptor B-arrestin Agonist Counterscreen. DiscoveRx PathHunter D2 beta-arrestin, luminescence, 90 min; response scale: percent relative to full dopamine signal. Potency, µM (series often up to 76.9 µM), for the others: top-dose activation, hits mostly activators. 2,300 compounds, 5.9% hits. shares compounds with D2 ag-1. AID 720507, 2013; also: potency is read from the fitted curve at half-maximal effect; % of control where 0% means no effect; nearly all actives have a fitted effect of over 70% in size
An asterisk follows results filed as active; ? = inconclusive; · = not tested or not shown. Rows were chosen to be rich in hits. Some 2.4% of all compounds tested hit in one or more screens of this group. Unless noted, calls follow the shape of the dose curve; as a rule, active = well fitted activation curve with a large enough effect; inconclusive = small, poorly fitted or top-dose-only effect; inactive = flat fitted curve, though single readings scatter.

SMILES | D2 PAM-1 | D2 PAM-2 | D2 ag-1 | D2 antag | D2 ag-2 | D3 arrestin ag | D2 ag-3
Cc1ccc(-c2nc(CS(=O)CC(=O)NCCN3CCCCC3C)c(C)o2)cc1 (configuration not stated) | -9.2 | -1.0 | 0.6 | 14.7 | -6.0 | · | ·
O=C(Nc1ccccc1)c1ccc2snnc2c1 | -2.1 | -4.0 | -1.2 | -3.5 | -4.7 | · | ·
CC1(c2ccccc2)NC(=O)N(CC(=O)Nc2ccc(S(=O)(=O)Nc3ncccn3)cc2)C1=O (configuration not stated) | 8.5 | -11.8 | 53.2* | 50.0* | 1.9 | -2.0% | -2.2%
COC(=O)CCC(C)N1CCC(Oc2ccc(C(=O)N3CCCC3)cc2)CC1 (configuration not stated) | -20.1 | -18.2 | 51.5* | 9.0 | -4.0 | 7.5% | 5.7%
CCOC(=O)C1(Cc2cccc(F)c2)CCN(CCCn2cccn2)CC1 | -22.8 | -21.5 | 42.5* | -23.6 | -0.4 | -8.9% | 0.4%
CCCCCC1C(=O)C[C@@H]2CCN3C(=O)CCC[C@H]1[C@H]23 (some centres not stated) | -2.7 | · | · | · | -1.2 | · | ·
C=CCn1c(SCC(C)=O)nc2scc(-c3ccc(C)o3)c2c1=O | -7.9 | 23.2 | -2.5 | -6.2 | 0.8 | · | ·
O=S(=O)(Nc1nc2ccccc2[nH]1)c1ccc2ccccc2c1 | -5.7 | -19.3 | 56.5* | 0.6 | 0.0 | -30.2% | -0.2%
COc1ccc(NC(=O)c2cc(S(=O)(=O)N3CCCCCC3)cn2C)c(OC)c1 | · | 5.1 | -0.9 | · | · | · | ·
COc1ccc(N2C(S)=C(C#N)C(=O)NC2c2ccco2)cc1 (configuration not stated) | -6.1 | -19.9 | 50.0* | 8.7 | 3.1 | 1.1% | -2.5%
COC(=O)c1cc(NC(=O)CC2Oc3ccccc3NC2=O)cc(C(=O)OC)c1 (configuration not stated) | 1.6 | 3.9 | 26.3 | 2.3 | -0.9 | -0.3% | 0.1%
C/C(CC1(O)C(=O)N(Cc2ccccc2)c2ccccc21)=N\O (configuration not stated) | -13.8 | -10.2 | -0.3 | 25.3 | -1.7 | · | ·
Cc1c(Nc2nc(-c3ccccc3)cs2)c(=O)n(-c2ccccc2)n1C | -16.5 | -2.7 | 0.1 | 12.3 | -0.8 | · | ·
COc1ccc(OCc2nnc(SCC(=O)Nc3ccc(C)cc3)o2)cc1 | 2.0 | 7.2 | -0.5 | -10.8 | -1.1 | · | ·
O=C(O)C1CCCN1S(=O)(=O)c1cccc2nsnc12 (configuration not stated) | -2.3 | -11.9 | 44.8* | -6.0 | 0.4 | -9.8% | -1.8%
OC(COCc1ccc(Cl)cc1)CN1CCN(c2ccccn2)CC1 (configuration not stated) | -1.5 | -24.2 | 83.3* | 83.9* | 45.2* | ? | ?
O=C(COc1ccc(Cl)cc1)NNC(=O)c1cccnc1 | -2.2 | 0.8 | 0.1 | 7.6 | -4.1 | -12.2% | -3.1%
Cc1csc(NC(=O)CSc2ncn(-c3ccccc3)n2)n1 | 2.9 | 4.1 | -0.1 | -17.4 | -2.4 | · | ·
C/C(=N\NC(=O)c1nnn(-c2nonc2N)c1-c1cccs1)c1ccc(C)cc1 | 0.6 | 7.0 | 8.1 | 11.4 | -8.8 | · | ·
O=C(CCN1CCOCC1)NNC(=O)c1ccc(Cl)c([N+](=O)[O-])c1 | -2.0 | · | · | · | -3.4 | · | ·
CCCCNc1nc(C)c(C(C)=O)cc1C#N | 12.1 | 9.2 | -1.1 | -15.6 | 5.4 | · | ·
COc1ccc(N2CCN(C(=O)CCc3c[nH]c4ccccc34)CC2)cc1 | -1.2 | 1.3 | 2.0 | 19.3 | 5.2 | · | ·
